Only some compounds are listed: those with a hit (about 5.2% of all), similar ones and a draw of the others.
NR3A LBD binder: NR3A (human) ligand-binding domain modulation; NR3A LBD differential scanning fluorimetry, Tm shift; 0% = protein alone, 100% = glycine-bound protein; Tm shift relative to glycine control, % at 25 µM; 340,000 tested, 2.5% active; AID 1259313;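 active = melting temperature shift of at least 10% of the positive control shift, at one fixed dose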
esBAF inh: inhibitors of esBAF chromatin remodeling in mouse ES cells; Bmi1-luciferase knock-in reporter, 24 h; 100% = twice the neutral-well signal; reporter increase, % at 12.5 µM; 350,000 tested, 2% active; AID 602393; in the data active = activation above about 40%; inconclusive = no clear call, values can overlap the other calls;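 note: 0% = median of the plate's neutral control wells and 100% = double that signal; a rise in the Bmi1 reporter signal indicates esBAF inhibition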
SMARCA2 activ: SMARCA2 function activation, primary screen; MG213 cells, MMTV-luciferase reporter, dexamethasone, overnight; 370,000 tested, 1% active; activation, % at 9.1 µM; AID 652017; in the data active = activation above about 7.8%;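 note: 0% = vehicle wells and 100% = reference activator wells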
NadD inh: inhibitors of Staphylococcus aureus NadD; inhibition, % at 20 µM; purified NadD enzyme, colorimetric absorbance read-out; 360,000 tested, 0.78% active; in the data active = inhibition above about 26%
SKN-1 block: C. elegans SKN-1 inhibition | inhibition, % at 21.8 µM | C. elegans VP596 Pgst-4::GFP/RFP ratio, acrylamide-induced, 24 h | AID 624304 | 360,000 tested, 0.49% active;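 active = interference check ratio from 0.5 to 1.5 plus GFP to RFP signal ratio inhibition reaching or exceeding a fixed threshold, cut at about 30% in these data, passing the limit was not always enough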
Vif imaging: HIV Vif inhibition; HEK293T cells, Vif self-association by quenched fluorescence, imaging, 24 h; 340,000 tested, 0.35% active; inhibition, % at 7.49 µM; in the data active = inhibition above about 50%, passing the limit was not always enough; inconclusive = no clear call, values can overlap the other calls; inactive = below about 31%
* hit, by the source's call; ? = inconclusive; · = not tested or not shown.

SMILES	NR3A LBD binder	esBAF inh	SMARCA2 activ	NadD inh	SKN-1 block	Vif imaging
CCS(=O)(=O)Nc1ccc(-c2cc(-c3ccccc3)c3cc(C)ccc3n2)cc1	10*	·	-2	13	-2	9
COc1ccccc1-c1ccc2c(c1)O[C@@H](CN(C)C(=O)c1cccnc1)[C@@H](C)CN([C@H](C)CO)S2(=O)=O	·	-4	·	·	·	·
C[C@@H]1CCCCO[C@H](CN(C)Cc2ccncc2)[C@H](C)CN([C@@H](C)CO)C(=O)c2cc(NC(=O)CCCN(C)C)ccc2O1	·	-1	·	·	·	·
N/C(=N\N=C/c1ccc(F)cc1)N/N=C\c1ccc(F)cc1	5	5	1	-1	51*	26
CN1C(=O)c2cc(NC(=O)NC3CCCC3)ccc2OC[C@@H]2O[C@H](CC(=O)NC3CCC3)CC[C@H]21	·	-4	·	·	·	·
CCOC(=O)COc1cc(-n2c(=S)[nH]c3cc(OC)c(OC)cc3c2=O)c(Cl)cc1Cl	13*	·	-2	8	8	-14
CO[C@@H]1CN(C)C(=O)c2ccc(NC(C)=O)cc2OC[C@H](C)N(CCc2ccccc2)C[C@H]1C	·	-3	·	·	·	·
Cc1ccc(/C=C/C(=O)Nc2ccc(N(C)C)cc2)o1	-22	52*	2	5	0	10
O=C(C[C@@H]1CC[C@H]2[C@@H](COC[C@@H](O)CN2C(=O)Nc2ccc(Cl)c(Cl)c2)O1)NC1CCC1	·	2	·	·	·	·
Clc1ccccc1-c1ccc(CN2CCN(c3ccccc3)CC2)o1	·	·	-2	-2	38*	-5
C[C@H](CO)N1C[C@H](C)[C@@H](CN(C)Cc2ccc(-c3ccccc3)cc2)Oc2c(NS(=O)(=O)c3ccc(Cl)cc3)cccc2C1=O	·	-6	·	·	·	·
FC(F)Sc1ccc(NC(=S)NC(c2ccccc2)c2ccccc2)cc1	28*	·	-9	-8	-9	-5
CCc1ccc(S(=O)(=O)c2nnn3c2nc(NCCNC(C)=O)c2ccccc23)cc1	-6	·	1	-1	-10	-36
C[C@H]1CN([C@@H](C)CO)C(=O)c2cc(NS(=O)(=O)c3cn(C)cn3)ccc2O[C@H]1CN(C)C(=O)NC1CCCCC1	·	0	·	·	·	·
Cc1ccc(C(=O)CSc2nnc(N)s2)c(C)c1	1	61*	1	0	-5	-11
O=c1[nH]c(COc2ccccc2)nc2ccccc12	-2	?	4	-5	4	10
CCOC(=O)C(C(=O)OCC)C1N=C(N)N=C2Oc3ccccc3N21 (centres undefined)	1	89*	3	-2	-11	-8
CCCC(=O)Nc1ccc2c(c1)C(=O)N(C)[C@H]1CC[C@@H](CC(=O)NCc3ccccc3Cl)O[C@H]1CO2	·	13	·	·	·	·
CCOc1ccccc1OCCn1nc2ccccc2n1	1	13	-1	-3	23	-3
Cc1cc(-c2ccccc2)nc(N/N=C/c2ccc([N+](=O)[O-])cc2)n1	24*	·	-3	9	9	7
COc1ccc(S(=O)(=O)N(C)C[C@@H]2OCCCC[C@H](C)Oc3ccc(NC(=O)NC4CCCCC4)cc3C(=O)N([C@@H](C)CO)C[C@H]2C)cc1	·	-5	·	·	·	·
CCOC(=O)CSc1nc2ccc(C)cc2cc1C#N	1	71*	7	-5	3	-13
CNC(=O)Nc1ccc(Cl)cc1	-2	·	6	0	-15	8
O=C(CC(=O)c1cc(Cl)ccc1O)c1ccccc1	3	49*	2	5	10	14
O=C(N/N=C/c1ccco1)c1cc(-c2cccc(Br)c2)nc2ccccc12	12*	·	-2	23	4	-5
SMILES	NR3A LBD binder	esBAF inh	SMARCA2 activ	NadD inh	SKN-1 block	Vif imaging
Cc1cc(C)c(OCCOCCN2CCNCC2)c(C)c1	-1	0	4	1	39*	3
C/C(=N\OCc1ccc(C#N)cc1)c1ccc(S(=O)(=O)N(C)C)cc1	-1	51*	1	-7	3	-16
CSc1cccc(NC(=O)c2ccc(NC3=NC4CS(=O)(=O)CC4S3)cc2)c1 (centres undefined)	28*	-1	0	5	0	5
COc1ccc(NC(=O)c2ccccc2NC(=O)CSc2ccc(C)cc2)cc1	0	18	1	10	15	?
CN1CCN(S(=O)(=O)c2ccc(NC(=O)c3ccccc3Cl)cc2)CC1	-1	-3	-4	-5	-13	2
COc1cccc(NC(=O)N[C@H]2CC[C@@H](CC(=O)NCc3ccncn3)O[C@@H]2CO)c1	·	-2	·	·	·	·
